{
  "source": "PubChem BioAssay",
  "note": "A number with no mark means an inactive call. How the calls were made is not given here. Where a SMILES comes first, the peptide text is derived from it. The star is where a group is joined. Boc = CC(C)(C)OC(=O)*",
  "data": [
    {"biological_target": "Pantothenate synthetase (Mycobacterium tuberculosis (strain ATCC 25618 / H37Rv)) (UniProt P9WIL5)", "sequence (P9WIL5 whole entry, looked up)": "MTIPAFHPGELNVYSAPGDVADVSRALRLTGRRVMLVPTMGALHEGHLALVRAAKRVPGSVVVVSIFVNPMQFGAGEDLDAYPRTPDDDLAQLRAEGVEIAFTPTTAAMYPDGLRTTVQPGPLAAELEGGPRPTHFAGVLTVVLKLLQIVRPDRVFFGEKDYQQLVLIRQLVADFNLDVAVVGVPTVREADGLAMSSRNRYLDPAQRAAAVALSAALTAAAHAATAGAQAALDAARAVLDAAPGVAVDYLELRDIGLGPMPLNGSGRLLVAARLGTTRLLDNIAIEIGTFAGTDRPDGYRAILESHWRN", "experiment": "Recombinant Mtb pantothenate synthetase (PanC) inhibitors, coupled enzyme, confirmatory (AID 375);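 further: 0% = full reaction with vehicle and 100% = no enzyme background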", "settings": "coupled enzyme assay; at 10 µM, hits give high values", "units": {"inhibition": "%"}, "values": [
      {"smiles": "COc1ccc(C2CC(c3ccccc3)Nc3nc(NC(=O)c4cccs4)nn32)cc1", "note": "(stereo not given)", "inhibition": 0},
      {"smiles": "COC(=O)c1c(C#N)c(N)nc2c1CCC2", "inhibition": 7},
      {"smiles": "CCNc1ccc2c(Cl)cc(=O)oc2c1", "inhibition": 5},
      {"smiles": "COc1cc(S(=O)(=O)NC2CCCCC2C)ccc1Cl", "note": "(stereo not given)", "inhibition": 0},
      {"smiles": "CCC1CCc2c(sc3ncnc(N4CCOCC4)c23)C1", "note": "(stereo not given)", "inhibition": 0},
      {"smiles": "COCCn1nnnc1C(c1cc2ccc(OC)cc2[nH]c1=O)N1CCc2ccccc2C1", "note": "(stereo not given)", "inhibition": 0},
      {"smiles": "O=C(O)C1CC(=O)N(c2ccc(Br)cc2)C1", "note": "(stereo not given)", "inhibition": 0},
      {"smiles": "COc1ccc(Cn2nnnc2CN2CCOCC2)cc1", "inhibition": 6},
      {"smiles": "CCOC(=O)N1CCC(NC(=O)Cn2c3c(c(-c4ccccc4Cl)cc2=O)CCC3)CC1", "inhibition": 0},
      {"smiles": "COc1ccc(CNC(=O)Cn2nc(C(F)(F)F)c3c2CCC3)cc1", "inhibition": 3},
      {"smiles": "N#Cc1cnc(SCC(=O)Nc2ccccc2C(F)(F)F)nc1N", "inhibition": 4},
      {"smiles": "CSCCC(NC(=O)OC(C)(C)C)C(=O)NC(CC(C)C)C(N)=O", "note": "(stereo not drawn) (Boc-Met-Leu-NH2; configuration not given here)", "inhibition": 0},
      {"smiles": "Cc1cc(C)cc(NC(=O)C2CCCN(S(=O)(=O)c3cnc[nH]3)C2)c1", "note": "(stereo not given)", "inhibition": 0},
      {"smiles": "CCOC(=O)Cc1nnc(NC(=O)CSc2nnc3c4ccccc4n(C(C)C)c3n2)s1", "inhibition": 1},
      {"smiles": "CCC(=O)Nc1cc(Cl)ccc1N1CCN(C(=O)CC)CC1", "inhibition": 0},
      {"smiles": "OCCN1CCN(CCCN2c3ccccc3Sc3ccc(Cl)cc32)CC1", "inhibition": 0},
      {"smiles": "Cc1noc(NS(=O)(=O)c2ccc(N3C(=O)c4ccccc4C3=O)cc2)c1C", "inhibition": 3},
      {"smiles": "O=C1NC2c3ccccc3C(=O)N2c2c1cnn2-c1ccccc1", "note": "(stereo not given)", "inhibition": 1},
      {"smiles": "CCNc1oc(COc2cccc(C)c2)nc1C#N", "inhibition": 5},
      {"smiles": "CCC(=O)Nc1ccc(F)c(Cl)c1", "inhibition": 6},
      {"smiles": "Cn1nnnc1SCC(=O)NC1CCCCC1", "inhibition": 0},
      {"smiles": "CC(=O)SCC(=O)N=c1sc2cc(F)ccc2n1C", "inhibition": 0},
      {"smiles": "COc1cccc(C(c2nnnn2CCc2ccccc2)N2CCN(c3ccccc3)CC2)c1OC", "note": "(stereo not given)", "inhibition": 0},
      {"smiles": "CC(=O)NC1(c2nnnn2CCOC(=O)Nc2ccc(Cl)cc2)CCCCC1", "inhibition": 1},
      {"smiles": "CCCn1c(=N)n(CC(=O)c2cccs2)c2ccccc21", "inhibition": 3},
      {"smiles": "Cn1nnc2cc(C(=O)N3CCCCCC3)ccc21", "inhibition": 0},
      {"smiles": "CCc1nn(CC(=O)NCCCN2CCc3ccccc3C2)c(=O)c2cc3sccc3n12", "inhibition": 8},
      {"smiles": "CCCCc1cc2c(c(NC(C)=O)n1)c(=O)oc1ccccc12", "inhibition": 0},
      {"smiles": "CN1CCN(c2oc(COc3ccc(-c4ccccc4)cc3)nc2C#N)CC1", "inhibition": 0},
      {"smiles": "Cc1nn(-c2ccc(F)cc2)c(C)c1NS(=O)(=O)c1ccc(Cl)cc1", "inhibition": 11},
      {"smiles": "Cc1cccc(CN2CCC(CNC(=O)C3CCCN(S(=O)(=O)c4cnc[nH]4)C3)CC2)c1", "note": "(stereo not given)", "inhibition": 0},
      {"smiles": "COCCCN1C(=O)C(O)=C(C(=O)c2ccco2)C1c1ccc(Br)cc1", "note": "(stereo not given)", "inhibition": 6},
      {"smiles": "CC(C)c1nc(N2CCN(C(=O)c3ccco3)CC2)c2c3c(sc2n1)CCCC3", "inhibition": 1},
      {"smiles": "O=C(CSc1nnc(Cn2nnc(-c3ccccc3)n2)n1-c1ccccc1)Nc1ccc(F)cc1", "inhibition": 1},
      {"smiles": "Cc1ccc(CN2C(=O)CCC2C(=O)NCCCN2CCCC(C)C2)cc1", "note": "(stereo not given)", "inhibition": 1},
      {"smiles": "Cc1cc(-c2ccccc2)c(C#N)c(N)n1", "inhibition": 1},
      {"smiles": "Oc1ccccc1-c1cc(C(F)(F)C(F)F)[nH]n1", "inhibition": 0},
      {"smiles": "Cc1ccc(C)c(N2CCN(C(=O)c3cc4ccccn4n3)CC2)c1", "inhibition": 0},
      {"smiles": "CCSC(SCC)[C@H](O)[C@@H](O)[C@H](O)[C@H](O)CO", "inhibition": 2},
      {"smiles": "CC(NC(=O)c1noc2c1CCCCC2)c1ccccc1", "note": "(stereo not given)", "inhibition": 0}
    ]}
  ]
}
